Source: ChEMBL document CHEMBL3988442, “University of Dundee, Small-Polar-MMV Screening Library” (2021)
Among all 48,000 compounds or so, about 13,000 (27%) showed an effect of 50% or more. The list shows a part of the results.

System: Wolbachia pipientis
Test: Anti-Wolbachia Cell-Based Screen
Assay type: functional
Parameters: scale not given: in the data most compounds retested in dose-response had high values
Settings: 5 µM

Row | SMILES | Percent Effect
1 | COc1cccc(CN2CCN(c3noc(C(C)C)n3)CC2)c1F | -2.027%
2 | CC(C)c1nnc2n1CCN(C(=O)c1ccc3cc[nH]c3c1)C2 | -4.188%
3 | CN(Cc1ccc(F)cc1)CC1(O)CCN(C(=O)c2cccs2)C1 (stereo not drawn) | 131.3%
4 | Cc1cccc(N2CCCC3(C2)CN(c2nncs2)CCO3)c1 (stereo not drawn) | -21.39%
5 | COCCNC(C)c1ccc(-c2cccnc2)cc1 (stereo not drawn) | -4.646%
6 | COc1ccc(CNc2c(C)nn(C(C)C)c2C)cc1OC.Cl | 8.952%
7 | O=C(NCCN1CCCCC1=O)C1CCC(=O)N(C2CCCC2)C1 (stereo not drawn) | -13.2%
8 | CCc1nc(CN2CCCN(C(=O)C(C)COC)CC2)cs1 (stereo not drawn) | 7.127%
9 | CNc1cncc(C2CCCN2C(=O)c2ccc3oc(C)cc3c2)n1 (stereo not drawn) | 6.468%
10 | Cc1cc(NC(=O)Cn2ccccc2=O)n(C)n1 | -5.406%
11 | CCSc1ccc(C(=O)N2CC[C@](C)(O)[C@H](C)C2)s1 | 109.4%
12 | OCCN(Cc1cccnc1)c1ccc(Cl)cn1 | -7.592%
13 | C[C@@H]1CN(C2(C(=O)N3CCNCC3)Cc3ccccc3C2)C[C@H](C)O1 | 0.2637%
14 | CNC(=O)c1ccc(C(=O)N2CCCC(n3ccnc3)C2)cn1 (stereo not drawn) | 118%
15 | CN1CCN(CCCNCc2cc(O)c3cc(F)ccc3n2)CC1 | -16.72%
16 | Fc1cccc(CN2CCN(Cc3cscn3)CC2)c1 | -6.647%
17 | CCCc1n[nH]c(C2CN(C(=O)c3cccc4[nH]ncc34)CCO2)n1 (stereo not drawn) | 117.3%
18 | CC(C)N(C)S(=O)(=O)N(C)Cc1cnn(C)c1 | -10.04%
19 | COc1ccc(CCNC(=O)C2CCCOC2)c(Cl)c1 (stereo not drawn) | 0.5663%
20 | CN(Cc1nc2c(cnn2C)c(=O)[nH]1)Cc1ccco1 | 90.92%
21 | NC(=O)CN1CCC(NC(=O)COc2ccc(Cl)c(Cl)c2)CC1 | 99.17%
22 | CCCc1nc(CN2CCOC(Cn3cncn3)C2)cs1 (stereo not drawn) | 112.9%

Row | SMILES | Percent Effect
23 | Cc1nc(CN(C)C(=O)C2CC(=O)N(c3cccc(O)c3)C2)cs1 (stereo not drawn) | -3.806%
24 | CCS(=O)(=O)NCCNC(=O)c1cc(Cl)c2c(c1)OCCCO2 | 12.52%
25 | CCOCC1CN(C(=O)c2ccncn2)Cc2cnn(C)c21.O=C(O)C(F)(F)F (stereo not drawn) | -8.665%
26 | COc1ccc(-c2cccc3c2OC(CN)C3)cc1F (stereo not drawn) | -8.297%
27 | CCC1(c2ccc(NS(=O)(=O)c3cccs3)cc2)CCC(=O)NC1=O (stereo not drawn) | 2.702%
28 | Cc1cc(N2CCCC(OC(=O)CCc3cnn(C)c3)C2)nc(C)n1 (stereo not drawn) | 0.03167%
29 | CC(O)CNC(=O)NCc1cccnc1OC1CCCC1 (stereo not drawn) | 3.42%
30 | Cc1cc(C(=O)NCCn2nc3ccccn3c2=O)[nH]n1 | -11.84%
31 | COCc1cccc(C(=O)N2CCCCC2c2nccs2)c1 (stereo not drawn) | 13.03%
32 | Cc1cc(=O)n(CC(=O)NCC2CCCO2)c(-c2ccc(F)cc2)n1 (stereo not drawn) | 12.17%
33 | COCCN(C)C[C@H]1C[C@H](CO)CN(C(=O)c2ccn(C)c(=O)c2)C1 | 59.73%
34 | CC(C)C(=O)N1CCCC(Cc2ccccn2)C1 (stereo not drawn) | 90.21%
35 | O=C(O)C(F)(F)F.O=C(c1ccc(O)cc1)N1C[C@@H]2CCN(c3cccnc3)C[C@@H]2C1 | 9.269%
36 | Cc1cccc(N(C)S(=O)(=O)c2cc(C(=O)O)cs2)c1C | -9.49%
37 | Cc1nc(NC(=O)C(C)N2CCN(c3cnccn3)CC2)sc1C (stereo not drawn) | 1.711%
38 | O=C(c1cnc2c(cnn2C2CCCC2)c1)N1CCN(CCO)CC1 | 107.7%
39 | O=C(N1CCOCC1)N1C[C@@H]2OCCN(C(=O)c3ccco3)[C@@H]2C1 | -0.4256%
40 | CCCc1nc(CNCC2CCCN2c2cccnn2)no1 (stereo not drawn) | 124.8%
41 | CSc1ncccc1C(=O)NCCC(O)c1cc(C)oc1C (stereo not drawn) | -1.719%
42 | COCCN1CC2(CCOCC2)c2cc(NC(=O)C3CC=CC3)ccc21.O=C(O)C(F)(F)F | 98.06%
43 | O[C@H]1CN(Cc2c[nH]nc2-c2ccccc2)CC[C@@]12CCCO2 | 151.3%
44 | Nc1nccc(-c2cccc3ccnn23)n1 | -5.19%

Row | SMILES | Percent Effect
45 | CNc1nc(C)c(C(=O)N2CCCCC2CCN2CCOCC2)s1 (stereo not drawn) | -13.11%
46 | COc1ccc(C)cc1C(C)NC(=O)NCCCn1cncn1 (stereo not drawn) | 6.959%
47 | Cc1ncncc1C(=O)N1CCCN(Cc2nccn2C(C)C)CC1 | -12.73%
48 | c1csc(-c2nc(CNC3CCc4ncnn4C3)co2)c1 (stereo not drawn) | -0.5039%
49 | Cc1cc(C(=O)N2CCC(O)(Cn3c(C)cc4ccncc43)CC2)on1 | 79.54%
50 | CC(C)c1nnc(NC(=O)CN2C(=O)c3ccccc3NC2C(C)C)s1 (stereo not drawn) | 94.59%
51 | O=C(O)c1ccc(S(=O)(=O)Nc2ccccc2F)c(F)c1 | -2.05%
52 | CC(C)N1[C@H](Cn2cccn2)C[C@@H]2CN(C3CCOCC3)CC[C@@H]21.O=C(O)C(F)(F)F.O=C(O)C(F)(F)F.O=C(O)C(F)(F)F | 7.148%
53 | CO[C@H]1CN(C(=O)c2ccc3c(c2)OCO3)[C@@H]2COC[C@H]12 | -7.485%
54 | CCn1c(C)cc(C(=O)NCc2cccc(S(=O)(=O)NC)c2)c1C | -0.4884%
55 | COc1ccccc1OCc1cc(C(=O)N2CCN[C@H](C)C2)n[nH]1 | 8.163%
56 | c1ccc(O[C@H]2COCCN(CC3CC3)C2)cc1 | -13.37%
57 | CCOc1ccccc1CSc1nnc(CC2CCS(=O)(=O)C2)n1C (stereo not drawn) | 3.399%
58 | CC(Nc1ccc(CCN2CCCCC2)cc1)C(=O)N(C)CCC#N (stereo not drawn) | -7.662%
59 | O=C(c1ccc(Br)o1)N1CCCC(n2cncn2)C1 (stereo not drawn) | 3.935%
60 | O=C1C(NCc2cccc(O)c2)CCN1Cc1ccccc1 (stereo not drawn) | 0.7589%
61 | OCCOc1ccc(NCc2cccc3cn[nH]c23)cn1 | 11.64%
62 | CN1CCCC(C(=O)N2CCC(Oc3ncccn3)CC2)C1 (stereo not drawn) | 16.76%
63 | CC(=O)NCc1cc(-c2cccs2)n(C2CCCC2)n1 | 97.9%
64 | CCN(CC)S(=O)(=O)c1ccc2c(c1)N(Cc1ccccn1)C(=O)CS2 | 124.5%
65 | Cc1ccnc(C2CN(Cc3cnn(-c4ccccc4C(=O)O)c3)C2)n1 | 148.5%
66 | CC(C)c1nc(CN(C)Cc2cnc(N3CCOCC3)nc2)no1 | -9.471%

Row | SMILES | Percent Effect
67 | Cc1cccc(CN2CCc3ncnc(C4CC4)c3CC2)n1.O=C(O)C(F)(F)F | 113.1%
68 | CCOCC(=O)N(C)c1ccc(F)c(Cl)c1 | 11.18%
69 | O=C(O)C(F)(F)F.c1coc(CN2CCCn3c(nnc3Cn3cccc3)C2)c1 | 110.6%
70 | CC(C)N1CCC(c2nnc(CN3CCCC3)n2C2CC2)CC1 | -3.352%
71 | Cc1nc(C)c(CCNC(Cc2ccncc2)C(F)(F)F)s1 (stereo not drawn) | 2.095%
72 | COC(=O)c1ccoc1CN(C)Cc1ccccc1 | 118.1%
73 | CC(=O)NCCCSC1CCN(c2ccccc2Cl)C1=O (stereo not drawn) | 1.299%
74 | CCc1ocnc1C(=O)N1CCOCC1CC(=O)c1ccccc1 (stereo not drawn) | -28.11%
75 | Cc1nc2ncnn2c(C)c1CCC(=O)Nc1cccn(C)c1=O | 1.385%
76 | Cn1c(-c2ccccc2Cl)nc2cc(C(=O)NCC3(C)COC3)cnc21 | 7.504%
77 | CN(Cc1ccc(CCC(C)(C)O)cc1)Cc1cccnc1 | -22.62%
78 | Cn1cccc1C(=O)N1C[C@H](OCC2CCOCC2)[C@H]2COC[C@H]21 | -0.3996%
79 | CC(C)Cn1c2c(ccc1=O)CC(NC(=O)c1ccsc1)CC2 (stereo not drawn) | -16.59%
80 | CN(Cc1ccon1)C(=O)C1CC(=O)N(Cc2ccncc2)C1 (stereo not drawn) | 7.553%
81 | N[C@H]1CC[C@@H](NC(=O)c2ccc3nc(-c4ccc(F)cc4)cn3c2)CC1 | -22.5%
82 | COCCN1C(=O)[C@]2(CC[C@@H]3CN(Cc4ccccc4F)C[C@@H]32)N=C1C.O=C(O)C(F)(F)F | 90.53%
83 | CC(C)C1CN(Cc2nccn2C)CCC(=O)N1CC1CC1 (stereo not drawn) | -0.2084%
84 | CS(=O)(=O)CCCN(CCc1cccc(F)c1)C1CC1 | 89.73%
85 | CC(C)c1cc(C(=O)N2CCC3(CCc4ccccc4C(=O)N3)C2)on1 (stereo not drawn) | 142.6%
86 | CN1CCC(N2CCCC(C(=O)N3Cc4ccccc4C3)C2)CC1 (stereo not drawn) | 88.48%
87 | O=C(CCSc1ccccc1F)N1CCN(c2cnccn2)CC1 | 4.662%
88 | NS(=O)(=O)c1ccc(NCc2ccccc2)cc1C(F)(F)F | 11.93%
